According to PMC10163288:
These entries were drawn from the full list. The hit rate among all sequences tested is not known here.

B1: il10ra_site1_normal_mot_HHH_b1_02708_af2_000000019_0001_23_39_H_._e0a7e7c149437fae01dc270677924e9f_0001_1_0001_0000100001_0000001_0 (protein)
chain: SLEEEVTELVRELGLPPMVESAVRSFVLAKELGDEEYLKIAEHFLEAQARRDPNVEEVLRFLRER
B2: il10ra_site1_normal_mot_HHH_b2_04646_000000019_0001_1_20_H_._HHH_b2_05789_af2_0001_0000400029_0000001_0 (protein)
chain: SSSSSDEEEAREEAERLLEEAEQIEDRHEVARLLYRASRLAAEGQDDELARRLVKLFARLSSSSS
B3: il10ra_site1_normal_mot_HHH_b2_00475_000000107_0001_44_57_H_._HHH_b2_01638_af2_0001_0000900052_0000002_0 (protein)
chain: SSSSEAEQRVAELLFRALRLLYEGNPEEAKEVVEEARRLAEENNDEELEEYVRILKHFIESHSSS
B4: il10ra_site1_normal_mot_8756ee2cf497b5429c717dfc0c0bcfd6_0001_000000186_0001_1_13_H_._HHH_b2_00335_af2_0001_0000300021_0000001_0_af2pred_0001 (protein)
chain: SSSSSDRLRELLELLRRIIELSRDGDPEEARKLIEEAQELAEELNDEVAKAILEFLEEHVNSSSS
B5: il10ra_site1_normal_mot_HHH_b1_00999_000000080_0001_41_55_H_._HHH_b1_02031_af2_0001_0000100001_0000001_0 (protein)
chain: SSSSSDEEEEEVERLLEEAEKIPDPRERNEILLEALHIALELGDEELLQLVWKVVKELGSSSSSS
B6: il10ra_site1_normal_mot_HHH_b1_05326_000000242_0001_1_20_H_._HHH_b1_05311_0001_0000100004_0000001_0 (protein)
chain: SSSSSSDEALELSRRAFKAALHGNPEEARELLEEALELAEERGDERLARIIQDLLKVLSSSSSSS
B7: il10ra_site1_sap_12_mot_HHH_b1_06789_af2_000000041_0001_1_20_H_._HHH_b2_05839_af2_0001_0000300031_0000002_0_0001 (protein)
chain: SSSSSDEEEIEELLREIKELLENNDRERALELIQEALRVIFQHSDEEALRELFELVRKLGSSSSS
B8: il10ra_site1_sap_22_mot_HHH_b2_03220_af2_000000223_0001_23_40_H_._HHH_b1_01542_0001_0000500044_0000001_0_0001_af2pred_0001 (protein)
chain: SSSSSEEEVEELERRIEELLEEGNRHEAAALILRLFALAHELRDPEVEEEARRLAQLAANSSSSS
B9: il10ra_site1_normal_mot_HHH_b2_06857_af2_000000179_0001_42_54_H_._HHH_b1_05676_af2_0001_0000100011_0000001_0 (protein)
chain: SSSSDETEEVVELLRRAAELHSDGDHEEARRLLEEAQELAEELGNELLRYQIEFAERSLDSSSSS
B10: il10ra_site1_sap_25_mot_HHH_b1_01879_000000050_0001_1_18_H_._HHH_b1_08444_0001_0000100004_0000001_0_0001 (protein)
chain: SSSSSTQELYELSRKAMELLRNGNPEEAEKLLEEALELAEEEGNWAAIVALRYILRAIRRSSSSS

molecular target: il10ra, Q13651; experiment: yeast display titration
Sequence (Q13651 whole entry): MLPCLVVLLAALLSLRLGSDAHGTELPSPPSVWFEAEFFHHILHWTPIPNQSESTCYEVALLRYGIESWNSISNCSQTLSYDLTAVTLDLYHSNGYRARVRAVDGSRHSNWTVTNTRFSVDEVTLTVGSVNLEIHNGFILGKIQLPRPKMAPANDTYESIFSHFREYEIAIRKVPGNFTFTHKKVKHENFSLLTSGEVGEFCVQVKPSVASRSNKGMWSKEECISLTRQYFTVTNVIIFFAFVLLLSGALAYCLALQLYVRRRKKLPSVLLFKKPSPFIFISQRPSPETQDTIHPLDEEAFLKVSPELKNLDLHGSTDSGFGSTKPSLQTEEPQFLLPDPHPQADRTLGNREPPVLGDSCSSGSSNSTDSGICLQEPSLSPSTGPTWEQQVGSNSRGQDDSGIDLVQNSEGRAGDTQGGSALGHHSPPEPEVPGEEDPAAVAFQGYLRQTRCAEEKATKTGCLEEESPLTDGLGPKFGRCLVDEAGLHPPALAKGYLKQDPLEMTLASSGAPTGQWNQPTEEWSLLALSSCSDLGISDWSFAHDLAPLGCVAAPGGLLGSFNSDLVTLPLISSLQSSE

Apparent Kd, inactive:
B1 no binding seen
B2 no binding seen
B3 no binding seen
B4 no binding seen
B5 no binding seen
B6 no binding seen
B7 no binding seen
B8 no binding seen
B9 no binding seen
B10 no binding seen
